Sampled rows, rich in hits. Any-hit rate of the full collection: about 9.7%.
Autofluor 339 – intrinsic fluorescence of library compounds, ex339/em460 – biochemical, MLSMR library, data from DPM-DC assay, artefact control, profiling panel. compound autofluorescence, ex339/em460 nm, NADH buffer; active compounds read high; 1 = no-compound wells, NADH background. fluorescence fold increase at 10 µM. hit rate 5.5% among 65,000;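 active = at 10 µM, mean starting fluorescence two-fold or more over control wells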;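 also: signal is the first read of a kinetic run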
BAP1 inh – blocks human BAP1 ubiquitin-AMC hydrolysis | Q92560 | recombinant BAP1, Ub-AMC hydrolysis fluorescence kinetic; active compounds read low | calls only at 20 µM | hit rate 0.48% among 72,000;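 active = activity remaining at or below 50% of control, provided the compound also passes the data quality filters; inactive = the rest, including low values that fail the filters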
A340 absorber – compound absorbs light at 340 nm. compound absorbance at 340 nm, fold over control. fold change at 10 µM. 65,000 tested, under 10 active. AID 708;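 active = at 10 µM dose, initial 340 nm absorbance at least 2 fold that of control wells; inactive = change under 2 fold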;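 also: initial absorbance extrapolated from kinetic A340 decline of NADH oxidation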
WNV protease inh – inhibitors of West Nile virus NS2B-NS3 protease; P06935; WNV NS2B-NS3 protease, fluorogenic substrate Ex360/Em465; active compounds read low; z-score (test concentration not listed); hit rate 0.18% among 65,000; in the data active = z-score below about -3
M1 antagonist – blocks the rat M1 muscarinic receptor response to acetylcholine; CHO-M1 cells, Fluo-4 calcium, ACh EC80 antagonist mode; active compounds read low; B-score at 10 µM; P08482; hit rate 3.4% among 64,000;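 active = calcium fluorescence response, raw or row-and-column corrected B-score, differing from the plate sample mean either way at a set confidence level, mostly lower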
M1 agonist – agonists of M1 muscarinic receptor. CHO-M1 cells, Fluo-4 calcium fluorescence, agonist mode; active compounds read high. hit rate 3% among 64,000. B-score at 10 µM;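 active = fluorescence rise, raw or as B-score row- and column-corrected plate score, outside the 99.7% band of its plate's samples, either direction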
M1 agonist conf – rat M1 muscarinic agonism, confirmation; fluorescence change (max-min) at 10 µM; shares compounds with M1 agonist; CHO-M1 cells, Fluo-4 calcium fluorescence, agonist mode; actives lie on both sides; hit rate 19% among 1,700;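 active = fluorescence change differs from the solvent-only DMSO control mean at a set confidence level in both duplicate runs; inconclusive = differs from solvent-only control mean in just one of two runs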;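 also: an EC20 dose of acetylcholine follows compound addition during the same imaging run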
M4 agonist ctr – activates rat M4 receptor in counter-screen for M1 agonists; shares compounds with M1 agonist; CHO M4/Gqi5 cells, Fluo-4 calcium fluorescence, agonist mode; actives lie on both sides; fluorescence change (max-min) at 10 µM; hit rate 9% among 1,700; AID 1741;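 active = fluorescence change differing from the plate's solvent-only control wells at 99.7% confidence in both duplicates, whether higher or lower; inconclusive = differs from solvent controls in only one of two duplicates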
Target sequence (P08485 whole entry, looked up): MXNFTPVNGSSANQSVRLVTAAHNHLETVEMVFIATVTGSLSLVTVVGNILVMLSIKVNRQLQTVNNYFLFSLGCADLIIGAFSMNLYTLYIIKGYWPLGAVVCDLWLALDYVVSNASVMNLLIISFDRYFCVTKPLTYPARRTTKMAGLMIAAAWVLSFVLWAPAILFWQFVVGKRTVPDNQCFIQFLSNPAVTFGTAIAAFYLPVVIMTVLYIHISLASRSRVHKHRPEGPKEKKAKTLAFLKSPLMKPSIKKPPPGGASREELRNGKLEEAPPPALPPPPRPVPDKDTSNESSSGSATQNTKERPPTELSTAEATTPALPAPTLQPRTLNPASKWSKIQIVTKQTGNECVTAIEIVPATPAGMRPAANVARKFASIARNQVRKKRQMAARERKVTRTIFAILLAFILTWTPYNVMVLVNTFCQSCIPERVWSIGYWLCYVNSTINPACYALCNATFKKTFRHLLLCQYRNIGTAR
Each line names hits and unclear results; the compound was inactive in the other large screens (follow-up assays come after a bar, where shown).

CCc1ccc(S(=O)(=O)NCc2cn3ccsc3n2)s1	M1 agonist 3.3 | M1 agonist conf inactive | M4 agonist ctr inactive
CC(=O)c1c(C)nn(CC(O)Cn2c3c(c4cc(C)ccc42)CCCC3=O)c1C (stereo not given)	Autofluor 339 5.2, M1 agonist 5.2 | M1 agonist conf -42 | M4 agonist ctr inactive
CC(=O)N1CCc2cc(C(=O)CN3CCN(c4cccc(Cl)c4)CC3)ccc21	M1 antagonist -3, M1 agonist 5.9 | M1 agonist conf inactive | M4 agonist ctr inactive
COc1cc(-c2nc3cnccn3c2Nc2ccc3c(c2)OCCO3)ccc1O	M1 agonist 3.5 (no result: BAP1 inh) | M1 agonist conf inactive | M4 agonist ctr inconclusive
CCOC(=O)C(C)Oc1ccc2c(C)cc(=O)oc2c1C(C)=O (stereo not given)	none
OCCNc1nc(-c2cccnc2)nc2ccccc12	none
O=C(NCc1ccco1)c1cc(-c2cccnc2)nc2ccccc12	none
CC(C)n1c(N2CCN(CC(=O)Nc3ccc4c(c3)OCCO4)CC2)nc2ccccc21	M1 agonist 4 | M1 agonist conf -22 | M4 agonist ctr inconclusive
CC1CCCN(c2nc3ccccc3nc2C(C#N)S(=O)(=O)c2ccccc2)C1 (stereo not given)	none (no result: BAP1 inh)
Cc1csc(SCC(=O)Nc2cc(C(C)(C)C)nn2-c2ccccc2)n1	M1 agonist 2.5 | M1 agonist conf inconclusive | M4 agonist ctr inactive
O=C(Nc1nc(-c2ccc(Oc3ccccc3)cc2)cs1)c1cc(Cl)ccc1[N+](=O)[O-]	none (no result: Autofluor 339, A340 absorber, WNV protease inh, M1 antagonist, M1 agonist)
CCOC(=O)C1CCCN(C(=O)c2cc3nc(-c4cccc(OC)c4)cc(C(F)(F)F)n3n2)C1 (stereo not given)	M1 agonist 3.7 | M1 agonist conf inactive | M4 agonist ctr inactive
COc1cc(C2CC(=O)Nc3ccccc3S2)cc(OC)c1OC (stereo not given)	M1 agonist 5.9 | M1 agonist conf inactive | M4 agonist ctr inconclusive
COc1ccc(-c2noc(-c3ccccc3C(=O)NCc3ccco3)n2)cc1	none
CCOC(=O)c1c(NC(=O)c2ccc([N+](=O)[O-])cc2Cl)sc2c1CCC(CC)C2 (stereo not given)	none (no result: Autofluor 339, A340 absorber, WNV protease inh, M1 antagonist, M1 agonist)
COc1ccc(S(=O)(=O)C(C#N)c2nc3ccccc3nc2N2CCC(C)CC2)cc1 (stereo not given)	M1 agonist 3.9 (no result: BAP1 inh) | M1 agonist conf inconclusive | M4 agonist ctr inactive
CCOc1ncccc1C(=O)Nc1ccc2c(C)cc(=O)oc2c1	Autofluor 339 2.2, M1 agonist 13 (not shown: BAP1 inh) | M1 agonist conf inconclusive | M4 agonist ctr inconclusive
Cc1nn(C)c(C)c1NC(=O)CCSc1nc(-c2ccco2)cc(C(F)(F)F)n1	M1 antagonist -3.7, M1 agonist 34 | M1 agonist conf inactive | M4 agonist ctr inactive
Cc1cc2c(c(=O)o1)C1(C(=O)N(CC(=O)O)c3ccccc31)C(C#N)=C(N)O2 (stereo not given)	M1 agonist 18 | M1 agonist conf 60 | M4 agonist ctr inactive
Cc1csc(SCC(=O)Nc2ccccn2)n1	none
Cc1ccc(Oc2ccccc2[N+](=O)[O-])cc1	none (no result: Autofluor 339, A340 absorber, WNV protease inh, M1 antagonist, M1 agonist)
Nc1nonc1C(=O)NCCNCc1ccccc1OCc1ccccc1F	none
CCOc1ccc(N2C(=O)CC(Nc3ccc(N4CCCCC4)cc3)C2=O)cc1 (stereo not given)	none (no result: Autofluor 339, A340 absorber, WNV protease inh, M1 antagonist, M1 agonist)
c1ccc(-c2nc(-n3ccnc3)nc(-n3ccnc3)n2)cc1	M1 agonist 7.9 | M1 agonist conf inactive | M4 agonist ctr inactive
O=C(Nc1ccncc1)c1ccc2c(c1)OCCO2	none
Cc1cccn2c(=O)c3cc(C(=O)NCc4ccco4)c(=N)n(CCOCCO)c3nc12	Autofluor 339 5, M1 agonist 12 | M1 agonist conf 107 | M4 agonist ctr inconclusive
CCOC(=O)N1CCC(NC(=O)C2CCCN(Cc3nc(-c4cccc(Cl)c4)oc3C)C2)CC1 (stereo not given)	M1 antagonist -4.4, M1 agonist 10 | M1 agonist conf inactive | M4 agonist ctr inactive
c1ccc2[nH]c(CCCCCCCCc3nc4ccccc4[nH]3)nc2c1	none (no result: Autofluor 339, A340 absorber, WNV protease inh, M1 antagonist, M1 agonist)
Cc1cccc(/N=C/c2c(O)n(-c3cc(Cl)ccc3N3CCOCC3)c(=O)c3ccccc23)n1	none (not shown: BAP1 inh)

Screening results deposited in PubChem BioAssay by several laboratories.
